Hits are enriched below; roughly 1.3% of the tested compounds scored in any of these assays.
Rpn11 inh: blocks the human proteasome subunit Rpn11; O00487; human 26S proteasome, Ub4-pepOG fluorescence polarization; 20S core pre-blocked with epoxomicin; calls only at 20 µM; 360,000 tested, 0.59% active;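 active = inhibition at 20 µM, scaled to each plate's controls, above about 33%, limit read from the data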
Neddylation inh: cullin neddylation inhibition; P61081+Q13564; TR-FRET cullin neddylation, biochemical; inhibition, % at 25 µM; 360,000 tested, 0.58% active; AID 651699; in the data active = inhibition above about 36%
PKA-R2B activ: PKA-R2B complex activation | P22694+P31323 | PKA-R2B holoenzyme dissociation, Cy5-IP20 fluorescence polarization; R2B truncated from residue 108, S112A mutant; 0% DMSO only, 100% 113 µM cGMP | activation, % at 11.4 µM | 340,000 tested, 0.079% active | AID 504700;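 active = activation above a cutoff set at the mean over all compounds plus 3 SD, cut at about 18% in these data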;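 also: higher means more holoenzyme dissociation and a rise in polarization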
Target sequence (P31323 whole entry, looked up, other chains not shown, the tested form may be a part): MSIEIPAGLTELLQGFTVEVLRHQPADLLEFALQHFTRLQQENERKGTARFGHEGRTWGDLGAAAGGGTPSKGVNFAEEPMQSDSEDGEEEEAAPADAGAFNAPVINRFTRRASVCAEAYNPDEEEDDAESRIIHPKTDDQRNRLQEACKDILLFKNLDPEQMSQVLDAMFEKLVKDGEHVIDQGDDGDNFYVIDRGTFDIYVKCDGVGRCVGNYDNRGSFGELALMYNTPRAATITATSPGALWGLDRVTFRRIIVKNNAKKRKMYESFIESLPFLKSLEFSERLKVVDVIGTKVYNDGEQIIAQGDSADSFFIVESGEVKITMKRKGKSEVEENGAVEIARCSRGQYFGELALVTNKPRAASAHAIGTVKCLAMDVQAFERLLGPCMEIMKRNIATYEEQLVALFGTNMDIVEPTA
PKA-R1A activ: activates the PKA-R1A holoenzyme complex; AID 504707; P00514+P68181; 340,000 tested, 0.083% active; PKA-R1A dissociation, Cy5-IP20 fluorescence polarization; scaled: DMSO 0%, 113 µM cGMP 100%; activation, % at 11.4 µM;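 active = percent activation above the mean of all tested compounds plus 3 SD, cut at about 19% in these data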;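 also: higher means more PKAc released from R1A so a rise in polarization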
Rpn11 confirm: confirmation of human proteasome Rpn11 inhibitors; purified human 26S proteasome, Ub4-pepOG fluorescence polarization; proteasome pretreated with epoxomicin; shares compounds with Rpn11 inh; 1,900 tested, 29% active; inhibition, % at 20 µM
MMP-2 inh: MMP-2 (human) inhibition counter-screen | inhibition, % at 20 µM | recombinant MMP-2, FRET peptide cleavage fluorescence | shares compounds with Rpn11 inh | 1,900 tested, 4% active;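 also: human MMP-2 activated beforehand with APMA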
Thrombin FP: thrombin (bovine) inhibition counter-screen. 1,900 tested, 13% active. bovine thrombin cleavage of Ub4-pepOG, fluorescence polarization. inhibition, % at 20 µM. shares compounds with Rpn11 inh;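 active = mean inhibition at least 40% at 20 µM, or signal 3 deviations below plate average, so some actives read negative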
Large screens that a line does not name were inactive (follow-up assays come after a bar, where shown). Rule as the data show it, unless noted: active = inhibition above about 40%; inactive = the rest.

N#Cc1c(NC(=O)c2ccc(Br)o2)n(-c2ccccc2)c2nc3ccccc3nc12	Rpn11 inh active (not shown: Neddylation inh) | Rpn11 confirm inactive | MMP-2 inh inactive | Thrombin FP inactive
COC(=O)CCSCC(=O)N1N=C(c2ccc(Br)cc2)CC1c1cccc(OC)c1OC (stereo not drawn)	none
COc1ccccc1NC(=O)Cn1c(C)nc2c(sc(=S)n2Cc2ccco2)c1=O	Rpn11 inh active | Rpn11 confirm inactive | MMP-2 inh inactive | Thrombin FP inactive
CCOc1ccccc1NC(=O)C(OC(=O)c1ccc(NC(=O)CC#N)cc1)c1ccccc1 (stereo not drawn)	Rpn11 inh active | Rpn11 confirm inactive | MMP-2 inh inactive | Thrombin FP inactive
COc1ccc(NC(=O)COC(=O)CNS(=O)(=O)c2ccc(F)c(F)c2F)cc1OC	none
COc1ccccc1N1CCN(Cc2cc(Br)c(O)c3ncccc23)CC1	Rpn11 inh active | Rpn11 confirm inactive | MMP-2 inh inactive | Thrombin FP inactive
CCOC(=O)c1noc(C)c1C(=O)Nc1cccc(F)c1	Rpn11 inh active | Rpn11 confirm inactive | MMP-2 inh inactive | Thrombin FP inactive
CC1=CC(=C(C#N)C#N)c2ccccc2N1C	Rpn11 inh active | Rpn11 confirm 125 | MMP-2 inh inactive | Thrombin FP 56
O=c1[nH]c(SCc2ccccc2)nc2[nH]ncc12	none
Cc1ccc(OCCNC(=O)c2ccccc2SCC(=O)N2CCCC2)cc1	none
O=C(Nc1c[nH]c(=O)[nH]c1=O)c1ccc2c(c1)C(=O)N(c1cccc([N+](=O)[O-])c1)C2=O	Rpn11 inh active | Rpn11 confirm inactive | MMP-2 inh inactive | Thrombin FP inactive
O=C(O)CCN1C(=O)/C(=C/c2ccc(-c3nc4ccccc4s3)o2)SC1=S	Rpn11 inh active | Rpn11 confirm 173 | MMP-2 inh inactive | Thrombin FP inactive
O=C(/C=C/c1cccs1)Nc1cccc(NC(=O)/C=C/c2cccs2)n1	Rpn11 inh active | Rpn11 confirm 56.4 | MMP-2 inh inactive | Thrombin FP 41.0
CCc1ccccc1NC(=O)CN1C(=O)C2CCCN2c2ncc(Cl)cc21 (stereo not drawn)	Rpn11 inh active | Rpn11 confirm inactive | MMP-2 inh inactive | Thrombin FP inactive
O=C(NCC1CCOCC1)c1ccc(-c2ccc(F)c(F)c2)c2ccoc12	none (no result: PKA-R2B activ, PKA-R1A activ)
COc1ccc(-c2cn(-c3ccc(C)cc3C)c(=O)[nH]2)cc1OC	none
CSc1ccc(/C=N/NC(=O)c2ccc(C)c(C)c2)cc1	Rpn11 inh active | Rpn11 confirm inactive | MMP-2 inh inactive | Thrombin FP inactive
CCOc1ccc(N(CC(=O)NC(C)(C)C)C(=O)CCC(=O)Nc2nccs2)cc1	none
COc1ccc(Cn2nnnc2C(c2cccs2)N2CCN(c3ccc([N+](=O)[O-])cc3)CC2)cc1 (stereo not drawn)	Rpn11 inh active | Rpn11 confirm inactive | MMP-2 inh inactive | Thrombin FP inactive
CC1CCN(CC2C(=O)O[C@@H]3C[C@@]4(C)CCC[C@H](C)C4=C[C@H]23)CC(C)(C)C1 (stereo partly drawn)	none
O=C(N/N=C/c1cccnc1)c1ccc(NC(=O)c2cccc(Cl)c2)cc1	Rpn11 inh active | Rpn11 confirm 44 | MMP-2 inh inactive | Thrombin FP inactive
COc1cc(OC)cc(C(=O)N[C@H](C(=O)OCC(=O)Nc2cccnc2Cl)C(C)C)c1	none
Cc1cc(C)c2c(c1)/C(=c1/sc3n(c1=O)CN(c1ccccc1)CN=3)C(=O)N2	none
COc1ccc2nc(N/C(N)=N/S(C)(=O)=O)nc(C)c2c1	none (not shown: Neddylation inh)
COc1ccc(N=C2S/C(=C\c3ccc(C)s3)C(=O)N2CC(C)C)cc1	Rpn11 inh active | Rpn11 confirm inactive | MMP-2 inh inactive | Thrombin FP inactive
O=C(Nc1cccc(NC(=O)c2cccs2)c1)c1ccc2c(c1)OCCO2	none
O=C(CSc1nc(-c2ccc(F)cc2)nc2c1Cc1ccccc1O2)Nc1cccc(C(=O)O)c1	Rpn11 inh active | Rpn11 confirm inactive | MMP-2 inh inactive | Thrombin FP 82
CN(CCO)c1ccc(C=NNc2ccc([N+](=O)[O-])cc2S(=O)(=O)Nc2ccccc2C(=O)O)cc1	Rpn11 inh active (no result: PKA-R2B activ, PKA-R1A activ) | Rpn11 confirm 73 | MMP-2 inh inactive | Thrombin FP inactive
Cc1ccc(C(=O)Nc2nnc(S(=O)(=O)N3CCC(C)CC3)s2)cc1	none
CC(=O)N1CCC2(CC1)C/C(=N\NC(=S)Nc1ccccc1C)c1cc(O)ccc1O2	none (not shown: Neddylation inh)
CCC1CCCCN1CCCNC(=O)c1ccc2c(=O)n(CCOC)c(=O)[nH]c2c1 (stereo not drawn)	none
Nc1nc(-c2cc(O)ccc2[N+](=O)[O-])cc(-c2ccccc2)c1[N+](=O)[O-]	Rpn11 inh active | Rpn11 confirm 43 | MMP-2 inh inactive | Thrombin FP inactive
O=c1c(Cl)c(N/N=C/c2ccc(Br)cc2)cnn1-c1ccccc1	Rpn11 inh active | Rpn11 confirm 47 | MMP-2 inh inactive | Thrombin FP inactive
COc1ccc(NS(=O)(=O)c2ccc(F)c(F)c2F)cc1S(=O)(=O)N1CCOCC1	none
O=C(O)CSc1ncnc2scc(-c3ccccc3)c12	none
O=C1N=C(c2ccccc2)C(c2ccccc2)N1 (stereo not drawn)	none (not shown: Neddylation inh)
COc1ccc(CCC(=O)OCC(=O)Nc2c(C)n(C)n(-c3ccccc3)c2=O)cc1	none
Cc1cccc(NC(=O)CN(CCc2ccccc2)S(C)(=O)=O)c1	none
COc1ccc(S(=O)(=O)N2CC(O)CC2C(=O)OCc2nc3sc(C)c(C)c3c(=O)[nH]2)cc1 (stereo not drawn)	Rpn11 inh active | Rpn11 confirm inactive | MMP-2 inh inactive | Thrombin FP inactive
COC(=O)c1[nH]c2ccc(C)cc2c1NC(=O)CN1CCCc2ccccc21	Rpn11 inh active | Rpn11 confirm 48 | MMP-2 inh inactive | Thrombin FP inactive
FC(F)(F)c1nnc2ccc(N3CCCC3)nn12	none
Cc1ccc(-n2nnc3c(=O)n(CC(=O)NCc4ccccc4)cnc32)cc1	Rpn11 inh active | Rpn11 confirm 49 | MMP-2 inh inactive | Thrombin FP inactive
COc1ccc(NS(=O)(=O)c2ccc(C)c(NC(=O)CN3C(=O)NC4(CCCC4)C3=O)c2)cc1	Rpn11 inh active | Rpn11 confirm 76 | MMP-2 inh inactive | Thrombin FP inactive
CCn1c(CSc2nccn2C)nc2cc(C(=O)O)ccc21	none
COc1cc(/C=C(\C#N)C(=O)Nc2cc(C(F)(F)F)ccc2Cl)ccc1OCC(=O)Nc1cccc(C(F)(F)F)c1	Rpn11 inh active | Rpn11 confirm 59 | MMP-2 inh inactive | Thrombin FP inactive
CN1CCN(c2ccc(S(=O)(=O)N3CCOCC3)cc2NC(=O)COc2ccc(C#N)cc2)CC1	none

From PubChem BioAssay
